Compound activity (PubChem)
S-ASM inh: blocks human secretory acid sphingomyelinase. P17405. 340,000 tested, 0.006% active. AID 504937. Potency, µM (top dose mostly 57.5 µM), inactives show at the highest dose activity change, negative = inhibition, hits mostly inhibitors. placental ASM, HMU-PC fluorogenic substrate, 60 min; also: potency is read from the fitted curve at half-maximal effect
Target sequence (P17405 47-631 limits assumed): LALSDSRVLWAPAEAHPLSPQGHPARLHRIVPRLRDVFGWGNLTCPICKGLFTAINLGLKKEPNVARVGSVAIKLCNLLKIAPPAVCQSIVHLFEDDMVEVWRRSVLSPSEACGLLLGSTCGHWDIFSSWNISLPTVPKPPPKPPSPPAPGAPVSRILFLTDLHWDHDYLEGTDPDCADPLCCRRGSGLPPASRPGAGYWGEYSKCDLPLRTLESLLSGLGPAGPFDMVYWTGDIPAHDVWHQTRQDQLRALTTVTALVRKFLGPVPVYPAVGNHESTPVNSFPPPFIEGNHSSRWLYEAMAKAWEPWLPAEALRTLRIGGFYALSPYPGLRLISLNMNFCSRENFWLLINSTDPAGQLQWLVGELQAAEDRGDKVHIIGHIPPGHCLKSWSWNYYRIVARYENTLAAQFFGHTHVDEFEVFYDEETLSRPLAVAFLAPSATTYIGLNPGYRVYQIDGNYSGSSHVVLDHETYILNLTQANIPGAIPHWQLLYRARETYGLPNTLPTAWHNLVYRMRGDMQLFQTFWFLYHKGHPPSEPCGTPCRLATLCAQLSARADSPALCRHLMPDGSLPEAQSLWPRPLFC
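Fluorogenic HMU-PC substrate (9 uM final) is turned over by placental ASM in 60 min at 37 C after a 10 min compound preincubation. Reaction ended by alkaline stop (pH 10), with fluorescence read at 386/447 nm.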
TGFb inhibitor: TGF-b pathway inhibition; AID 588855; Potency, µM (highest dose often 46.1 µM), for inactives: at the top dose activity, negative = inhibition, actives largely listed as inhibitors; 410,000 tested, 1.2% active; HepG2 CAGA-GFP TGF-b/SMAD3 reporter, GFP fluorescence, 18 h; TGF-beta stimulated, 500 pg/mL final; also: potency is read from the fitted curve at half-maximal effect; % is scaled to controls: 0 for no effect and ±100 for the full control effect; nearly all actives have a fitted effect of over 65% in size
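Inhibition of TGF-beta-driven CAGA-GFP reporter expression in HEPG2 cells is measured by cellular GFP fluorescence after 18 h stimulation with 500 pg/mL recombinant TGF-beta in 1% FBS medium at 37 degrees C.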
DT40 TDP1 CPT: DT40-hTDP1 cell growth loss with CPT; 420,000 tested, 12% active; chicken DT40 Tdp1-/-;hTDP1 cells + 20 nM CPT, ATP luminescence, 48 h; Potency, µM (top dose mostly 46.2 µM), without a hit: at the highest dose activity change, negative = growth inhibition, most hits filed as inhibitors; AID 686979; also: potency is read from the fitted curve at half-maximal effect; % is scaled to controls: 0 for no effect and ±100 for the full control effect; nearly all actives have a fitted effect of over 55% in size
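Chicken DT40 Tdp1-/- cells complemented with human TDP1, 400 cells/well, exposed to compounds plus 20 nM camptothecin for at least 48 h at 37 C; viability read as ATP content by CellTiter-Glo luminescence.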
IL-1B inflam inh: blocks inflammasome-driven IL-1 beta release; 360,000 tested, 4.7% active; activity change, % at 57.5 µM; THP-1 LPS/ATP IL-1B secretion, AlphaLISA, 16 h; hits give low values; in the data active = activity change below about -50%; inconclusive = mostly about -30% to -49%; also: % is scaled to controls: 0 for no effect and ±100 for the full control effect
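Secreted IL-1B measured by AlphaLISA bead assay after 16 h compound exposure of THP-1 cells; compounds (final up to 57.5 uM) added 1 h before LPS (250 ng/mL) and ATP (1.25 mM) stimulation; lower signal means less secretion.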
DT40 TDP1 no CPT: qHTS for Inhibitors of human tyrosyl-DNA phosphodiesterase 1 (TDP1): qHTS in cells in absence of CPT; DT40 Tdp1-/- hTDP1 cells, no CPT, ATP luminescence, 48 h; Potency, µM (top dose mostly 46.2 µM), inactives show at the highest dose activity change, negative = growth inhibition, most hits filed as inhibitors; 420,000 tested, 15% active; also: potency is read from the fitted curve at half-maximal effect; % is scaled to controls: 0 for no effect and ±100 for the full control effect; nearly all actives have a fitted effect of over 55% in size
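Camptothecin absent (DMSO only). Human TDP1-complemented DT40 knockout cells, 400 cells/well, 37 °C for minimum 48 hr; ATP measured via CellTiter-Glo, 30 min dark incubation, luminescence.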
HepG2 viability: HepG2 cytotoxicity, counter-screen for TGF-b inhibitors. Potency, µM (highest dose often 46.1 µM), without a hit: at the top dose activity change, negative = cytotoxicity, most hits filed as cytotoxic. 410,000 tested, 0.76% active. HepG2 CAGA-GFP viability, ATP luminescence, 18 h; also: potency is read from the fitted curve at half-maximal effect
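HepG2 CAGA-GFP cells (1000/well, DMEM with 1% FBS) received compound, then TGF-beta at 500 pg/mL final, and were incubated 18 hours at 37 degrees C. Viability was read by CellTiter-Glo luminescence. Media-only wells were set as complete cell-killing and DMSO as no toxicity.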
* = called active by the depositor; i = inactive; ? = inconclusive; nt = not tested or not shown; [ ] = another dose, or the depositor's remark. Most compounds without a hit are left out; they make up all but 19% or so of the library. Unless noted, calls follow the shape of the dose curve; as a rule, active = well fitted curve in the direction sought with a large enough effect; inconclusive = small, poorly fitted or top-dose-only effect, or another doubt; inactive = no such curve, though single readings can be large; an effect the other way counts as inactive or inconclusive.

SMILES | S-ASM inh | TGFb inhibitor | DT40 TDP1 CPT | IL-1B inflam inh | DT40 TDP1 no CPT | HepG2 viability
CCN(CC)S(=O)(=O)c1ccc(/C=C/C(=O)OCC(=O)N(C(C)C)C(C)C)cc1 | 0% | 48% | 9% | 18 | -1% | 7%
COc1cc(NC(=O)CSc2nc3nc(C)c(Cc4ccccc4)c(C)n3n2)cc(OC)c1OC | nt | -8% | 21µM* | nt | 21µM* | -21%
Cc1cc2c(cc1C)NC(CC(=O)Nc1cccc(C)c1C)C(=O)N2 (stereo unspecified) | nt | -27% | 15µM* | nt | 16µM* | -28%
COc1ccc(OCC(=O)Nc2ccccc2OC)cc1 | 4% | -5% | -6% | 5 | -4% | -10%
CCc1cccc(C)c1NC(=O)C1CCCN(S(C)(=O)=O)C1 (stereo unspecified) | 1% | -1% | 6% | 12 | -5% | -1%
Cc1ccc(-n2c(=O)c3ccc(C(=O)NCc4ccco4)cc3n(Cc3ccc(Cl)cc3)c2=O)cc1 | nt | -49% | 18µM* | nt | 6.5µM* | -47%
CN(C)S(=O)(=O)c1ccc(C(=O)OCCn2cnc3c2c(=O)n(C)c(=O)n3C)cc1 | 4% | 26% | ? | 34 | ? | -84%
COc1ccc(/C=C2\SC(=O)N(CCc3nnc(N)s3)C2=O)cc1 | 2% | -8% | -13% | -4 | -4% | 0%
Cc1c(Cl)cccc1Nc1nn2c(=O)c3ccc(C(=O)N(C)Cc4ccccc4)cc3nc2s1 | nt | -2% | ? | nt | ? | -3%
CN(C)c1ccc(N=Nc2ccccc2C(=O)OCC(=O)N2CCCC2)cc1 | -16% | ? | ? | -18 | -94% | -3%
COc1ccccc1NC(=O)Cn1nnc(-c2ccccc2NC(=O)c2ccco2)n1 | -1% | 11% | -14% | 12 | ? | -10%
CCC(=O)Nc1ccc2oc(-c3cccc(C)c3)nc2c1 | 4% | 0% | 7.3µM* | -21 | 5.8µM* | 20µM*
Cn1c(=O)c2c(-c3cccc(Br)c3)n(C(C)(C)CO)cc2n(C)c1=O | nt | -9% | ? | nt | ? | -12%
COc1cccc(NC(=O)COc2ccc3c(c2)CCC3)c1 | 3% | -1% | 0% | 0 | 3% | -6%
Cc1cccc(C(=O)Nc2ccc3nc(SCC(=O)N4CCc5ccccc54)sc3c2)c1 | nt | ? | 5.8µM* | nt | 4.6µM* | -7%
CSc1nc(C(=O)NCc2nc(-c3cccc(NC(=O)c4ccc(C)s4)c3)oc2C)cs1 | nt | nt | 9%[9.04 µM] | nt | -2% | nt
COC1OC2COC(c3ccccc3)OC2C(OC(C)=O)C1OC(C)=O (stereo unspecified) | -1% | 1% | 0% | 19 | 4% | 11%
CC(=O)NC(=S)NNC(=O)C(c1ccccc1)c1ccccc1 | -2% | -9% | 13µM* | 58 | 21µM* | -4%
CCOC(=O)c1sc(Nc2nc(OC)cc(OC)n2)nc1C | 50% | -1% | ? | 53 | 21µM* | 1%
CC(=O)Nc1ccc(SCC(=O)Nc2ccccc2-c2ccccc2)cc1 | 6% | 0% | ? | 25 | 23µM* | 8%
COc1cccc(CN2CCN(Cc3cccc(Br)c3)CC2)c1OC | 1% | 3% | -12% | -13 | ? | 26%
O=C(Nc1cccc(-c2csc(Nc3ccc(Cl)cc3)n2)c1)c1cccc(C(F)(F)F)c1 | -6% | ? | ? | ? | 21µM* | 0%
COC(=O)c1cc(C)nc2c1C(=O)C(=O)C=C2N1CCOCC1 | 8% | 4.5µM* | 3.3µM* | -100* | 1µM* | 5µM*
c1cc(-c2nnc(-c3ccncc3)o2)ccn1 | 4% | -4% | 7% | -4 | -20% | -2%
